Experiments:
Details in all cases: concentration: 1 μM,replicates: in singlicate; n = 1
PIP5K1A = tested on: PIP5K1A
PIP5K1C = tested on: PIP5K1C
PIP5K2B = tested on: PIP5K2B
PIP5K2C = tested on: T1, PIP5K2C
T1 construct: gene PIP4K2C

PKAC-alpha = tested on: T2, PKAC-alpha
T2 construct: gene PRKACA

PKAC-beta = tested on: T3, PKAC-beta
T3 construct: gene PRKACB

PKMYT1 = tested on: PKMYT1
PKN1 = tested on: PKN1
PKN2 = tested on: PKN2
PLK1 = tested on: PLK1
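Note: KINOMEscan kinase panel screen.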

Row | Compound | %Inh (PIP5K1A) [%] | %Inh (PIP5K1C) [%] | %Inh (PIP5K2B) [%] | %Inh (PIP5K2C) [%] | %Inh (PKAC-alpha) [%] | %Inh (PKAC-beta) [%] | %Inh (PKMYT1) [%] | %Inh (PKN1) [%] | %Inh (PKN2) [%] | %Inh (PLK1) [%]
1 | Cc1cccc2c(-c3ccncc3)c(-c3ccc(F)cc3)nn12.Cl [GW461487] | 13 | 35 | 10 | 0 | 0 | 0 | 9 | 0 | 0 | 0
2 | CC(C(=O)NC1CCN(c2ccnc(Nc3ccc(F)cc3)n2)C1)c1ccc(Cl)cc1 (stereo not shown) [GSK1379713] | 21 | 0 | 1 | 4 | 0 | 6 | 0 | 4 | 0 | 0
3 | COc1cc2nccc(Nc3ccc(Oc4ccccc4)cc3)c2cc1OC.Cl [GI261656] | 10 | 56 | 46 | 31 | 0 | 0 | 0 | 0 | 0 | 0
4 | COC(=O)Nc1nc2cc(Oc3ccc(NC(=O)Nc4cc(C(F)(F)F)ccc4Cl)cc3)ccc2[nH]1.Cl [GW697465] | 56 | 63 | 15 | 53 | 0 | 0 | 0 | 0 | 0 | 0
5 | O=C(NOCC1CC1)c1cc(Br)c(F)c(F)c1Nc1ccc(I)cc1Cl | 4 | 43 | 4 | 36 | 9 | 0 | 0 | 9 | 0 | 0
6 | C[C@@H]1CCN(C(=O)N2CCCC2)C[C@@H]1N(C)c1ncnc2[nH]ccc12 | 8 | 0 | 0 | 0 | 0 | 0 | 0 | 86 | 48 | 0
7 | CN(c1ccc2c(c1)nc(NCc1ccc(F)cc1)n2C)c1ccnc(Nc2ccc(CS(C)(=O)=O)cc2)n1.Cl [GW813244] | 12 | 0 | 26 | 52 | 24 | 14 | 4 | 18 | 4 | 0
